Our source for the cytotoxicity values is PubChem BioAssay AID430 (Sanford-Burnham Center for Chemical Genomics, 2006).

Out of some 63,000 compounds screened, about 1,100 (1.7%) were called active. Cut-off read from the data, not from the text of the source: active = cytotoxicity above about 50%; inactive = the rest. The list comes from a sample in which actives are over-represented; it also holds similar structures and randomly drawn compounds. Entries with a potency or affinity are not part of this list.

The test is described as follows: HPDE-C7 pancreatic duct cell viability loss – fluorescence, HTS (AID 430).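 Note: cells exposed to compound for 48 hours before viability readout; 0% = vehicle and 100% = reference cytotoxic drug.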 The note with it: HPDE-C7 pancreatic duct cells viability, at 10 µM, stronger effect = higher value.
Regarding `Cc1cc2n(n1)C(c1ccccc1)Nc1ccccc1-2` (stereo unspecified), the cytotoxicity was -1.8% (inactive). For the molecule `COc1ccc(C2CC(=O)c3c([nH]c(C(=O)OC(C)C)c3C)C2)cc1OC` (stereo unspecified), the cytotoxicity is -7.1% (inactive). Regarding `CCN1CCN(c2ncc(C(=O)Nc3c(F)cc(F)cc3Br)c3ccccc23)CC1`, the cytotoxicity was 18.4% (inactive). Turning to `CCOC(=O)N1CCN(C(=O)CCn2c(=S)[nH]c3cc(OCC)c(OCC)cc3c2=O)CC1`, the cytotoxicity is 1.3% (inactive). Regarding `Cn1nc(-c2ccc(Cl)cc2)c2cc(C(=O)NCCCN3CCOCC3)sc21`, the cytotoxicity was 8.3% (inactive). In the case of `O=C(Nc1ncccc1Cl)c1cccc(F)c1`, the cytotoxicity was 62.6% (active). Regarding `c1ccc2c(c1)oc1c(N3CCN(Cc4ccc5c(c4)OCO5)CC3)ncnc12`, the cytotoxicity is 8.4% (inactive). Regarding `O=C1c2ccccc2C(=O)N1CCCc1nc(-c2cccnc2)no1`, the cytotoxicity was 6.9% (inactive).

Regarding `c1ccc(-c2nnc(N3CCN(c4ccccn4)CC3)c3ccccc23)cc1`, the cytotoxicity is 5.2% (inactive).

As for `CCN(CC)CCN1C(=O)C(=O)/C(=C(/O)c2cnn(-c3ccccc3)c2C)C1c1cccnc1` (stereo unspecified), the cytotoxicity is 0.2% (inactive). Take `CCCOC(=O)c1ccc(NC(=O)c2cnccn2)cc1`: the cytotoxicity is -2% (inactive). Consider `COC(=O)c1ccc2c(c1)N(Cc1nc(-c3cccc(Cl)c3)oc1C)C(=O)C1CCCN21` (stereo unspecified), for which the cytotoxicity is 40.7% (inactive).

Regarding `Cc1noc(C)c1COC(=O)c1ccc2c(c1)OCO2`, the cytotoxicity is -8.9% (inactive).

As to `CCOC(=O)c1[nH]c2ccc(OC)cc2c1NC(=O)C(C)N1CCSCC1` (stereo unspecified), the cytotoxicity was 19.3% (inactive). The value for `COc1ccccc1NC(=O)CN(c1ccc(C)cc1)S(=O)(=O)c1c(C)n[nH]c1C` was 4.4% (inactive); that for `COc1ccc(S(=O)(=O)N2CCN(c3ncnc4c(-c5ccccc5)nsc34)CC2)cc1` was 5.6% (inactive); that for `CCOC(=O)N1CCC(NCCNC(=O)c2cccs2)CC1` was -6.4% (inactive).

As to `O=C(C1CCC(Cn2c(=S)[nH]c3ccccc3c2=O)CC1)N1CCOCC1` (stereo unspecified), the cytotoxicity was -5.9% (inactive). As to `COc1ccccc1-c1cc(C(F)(F)F)nc(N2CCN(c3ccccc3)CC2)n1`, the cytotoxicity is 29.8% (inactive). For the molecule `Cn1c(C(=O)Nc2ccc3c(c2)OCO3)cc2c(=O)n(C)c3ccccc3c21`, the cytotoxicity was 18% (inactive). Next, `COc1ccc(CNC(=O)c2csnn2)cc1`: -14.5% (inactive). For `O=C(CCc1nc2ccccc2[nH]1)Nc1ccc2c(c1)OCO2`, the cytotoxicity was 5.9% (inactive). In the case of `O=C(Nc1ccc2snnc2c1)N1CCN(c2ccccc2)CC1`, the cytotoxicity is -24.9% (inactive). For `CCOc1cc(C2NC(=O)NC(C)=C2C(=O)OC(C)CC)cc(Br)c1O` (stereo unspecified), the cytotoxicity is 3.2% (inactive). In the case of `Cn1c(CNc2ccccc2)nc2ccccc21`, the cytotoxicity was -11.4% (inactive). As to `COC(=O)c1ccc(CSc2nc(N3CCOCC3)c3c(c2C#N)CC(C)(C)OC3)o1`, the cytotoxicity was 16.6% (inactive). As to `CC(=O)N(Cc1cc(=O)[nH]c2ccccc12)c1cccc(C)c1`, the cytotoxicity is 12% (inactive). With `C=CCN(CC=C)c1nc2ccccc2nc1C(C#N)C(=O)OCCOC` (stereo unspecified), the cytotoxicity was 1.9% (inactive). On to `Cc1cc(-c2ccccc2)c(C#N)c(N)n1`, for which the cytotoxicity was -14.3% (inactive).

`CCCCOc1ccc(C(=O)OC2CC(C)N(C)CC2C)cc1` (stereo unspecified): the cytotoxicity was 61.9% (active). Next, `CCC(c1nnnn1C(C)(C)C)N(CCOC)Cc1cc2cccc(C)c2n2nnnc12` (stereo unspecified): 5.7% (inactive).

As for `CC[C@]1(O)CC2CN(CCc3c([nH]c4ccccc34)[C@@](C(=O)OC)(c3cc4c(cc3OC)N(C=O)[C@H]3[C@@](O)(C(=O)OC)[C@H](OC(C)=O)[C@]5(CC)C=CCN6CC[C@]43[C@@H]65)C2)C1` (stereo partly specified), the cytotoxicity was 66.3% (active).

On to `CCN1CCN(C(=O)c2ccc3c(c2)N(Cc2ccc(F)cc2)C(=O)c2ccccc2S3=O)CC1` (stereo unspecified), for which the cytotoxicity was -1.9% (inactive). Next, `Cc1cc(C)n(S(=O)(=O)Cc2ccccc2)n1`: -8.3% (inactive); `CCOc1ccc(NC(=O)c2cccc(-n3cnnn3)c2)cc1`: 0.4% (inactive). As to `CCS(=O)(=O)NCCc1csc(-c2ccccc2)n1`, the cytotoxicity is -4.2% (inactive). `FC(F)(F)c1cc(-c2ccco2)nc(-n2nnc3ccccc32)n1`: the cytotoxicity was 5.9% (inactive). Take `CCOC(=O)c1cc(C)n(CCc2ccccc2)c1C`: the cytotoxicity is -7.6% (inactive). In the case of `c1ccc(CNc2nc3ccccc3[nH]2)cc1`, the cytotoxicity is -11.8% (inactive).

For `COc1cc(OC)cc(C(=O)N2CCC(n3c(C)nc4cc(F)ccc43)CC2)c1`, the cytotoxicity is 3% (inactive). As for `CCCCSCCCNC(=O)CS(=O)Cc1nc(-c2cccc(C)c2)oc1C` (stereo unspecified), the cytotoxicity was -17.4% (inactive). Consider `C=CCc1cccc(/C=N/c2ncn[nH]2)c1O`, for which the cytotoxicity is 4.1% (inactive). On to `Cc1ccc(NC(=O)CS(=O)CC(=O)Nc2cccc(C)c2C)cc1F` (stereo unspecified), for which the cytotoxicity was -15.9% (inactive).

Turning to `CCn1c(SCC(=O)Nc2oc(-c3ccccc3)c(-c3ccccc3)c2C#N)nnc1-c1ccco1`, the cytotoxicity was 32.7% (inactive). Next, `C/C(=N\O)c1c(C)c2ccccc2n1C`: -0.6% (inactive). As for `O=C(CSc1nc2ccccc2c(=O)n1Cc1ccco1)NCc1ccco1`, the cytotoxicity was -1.8% (inactive). As for `Cc1nc(-c2cn[nH]c2)c2cc(C)oc2n1`, the cytotoxicity was 1.2% (inactive). In the case of `CC(=O)Nc1ccc(S(=O)(=O)N2CCCc3ccccc32)cc1`, the cytotoxicity is 37.8% (inactive). The value for `O=c1cc(-c2ccccc2)[nH]n1-c1nc2ccccc2s1` was 61.9% (active); that for `C=CCn1c(SCC(=O)NCCOC)nc2scc(-c3ccco3)c2c1=O` was -6.7% (inactive); that for `Cc1c(C(=O)Nc2cccc(Cl)c2)oc2ccc(S(=O)(=O)N3CCC4(CC3)OCCO4)cc12` was 55.3% (active). On to `CCc1nc(NCC2CCCO2)c(C#N)c2c1COC(C)(C)C2` (stereo unspecified), for which the cytotoxicity is -11.3% (inactive).

In the case of `Cn1c(=O)cc(SCC(=O)NCc2ccco2)c2ccccc21`, the cytotoxicity is -4.4% (inactive). Turning to `CCOc1ccccc1NC(=O)CN(c1cc(C)cc(C)c1)S(=O)(=O)c1c(C)noc1C`, the cytotoxicity was 6.7% (inactive). Regarding `O=C1c2ccccc2-c2ncnc3cccc1c23`, the cytotoxicity is 0.7% (inactive). As for `Cc1cc(NC(=O)C2CCCN(S(=O)(=O)c3c(C)noc3C)C2)no1` (stereo unspecified), the cytotoxicity is 9.5% (inactive). For `CC(=O)OC[C@H]1O[C@@H](n2ccc(=O)[nH]c2=S)C(OC(C)=O)C1OC(C)=O` (stereo partly specified), the cytotoxicity was -1% (inactive). For `O=C(NC1c2ccccc2-c2ccccc21)N1CCOCC1`, the cytotoxicity is 1.5% (inactive).

Turning to `c1ccc(Nc2ccccc2Nc2ccccn2)nc1`, the cytotoxicity is -35.9% (inactive). The value for `O=C(Cc1c(O)c2ccccc2[nH]c1=O)NCc1cccc(F)c1` was 2.7% (inactive). Next, `CCCN(CCC)c1nc2ccccc2nc1C(C#N)C(=O)OCCOC` (stereo unspecified): -8.9% (inactive); `COc1cc2c(C#N)c(N3CCN(c4ccccc4OC)CC3)nc(N)c2c(N)n1`: 54.8% (active).

In the case of `COc1cc(C)c(Br)cc1S(=O)(=O)N1CCOCC1`, the cytotoxicity is -9.6% (inactive). In the case of `COC(=O)c1ccccc1NC(=O)c1ccc(COc2ccccc2)o1`, the cytotoxicity was -7.8% (inactive). `Cc1ccsc1C1NC(=O)c2ccccc2N1` (stereo unspecified): the cytotoxicity was -19.5% (inactive). As to `COc1ccc(-n2nnnc2SCC(=O)c2cccc(OC)c2)cc1`, the cytotoxicity was 6.3% (inactive).

On to `CCCc1nc(NC2CCCCC2)c(C#N)c2c1COC(C)(C)C2`, for which the cytotoxicity is -4.4% (inactive). On to `COc1cccc(-c2cc(C(F)(F)F)nc(N3CCN(c4ccccc4)CC3)n2)c1`, for which the cytotoxicity was 72.4% (active). As for `COc1ccc(C(=O)CSc2nnc(-c3ccc(C)cc3)o2)cc1`, the cytotoxicity is -8.2% (inactive). For the molecule `CCCCOc1ccccc1NC(=O)Cn1c(-c2nonc2N)nc2ccccc21`, the cytotoxicity was 55.1% (active).

Consider `COc1cc2c(O)c3c(c(-c4ccc5c(c4)OCO5)c2cc1OC)C(=O)OC3`, for which the cytotoxicity was 82.2% (active). Consider `CCOC(=O)c1[nH]c(C)c(C(=O)c2cc(F)ccc2F)c1C`, for which the cytotoxicity is 72.2% (active).

Turning to `COc1ccc(OC)c(C2CC(=O)c3c([nH]c(C(=O)OC(C)C)c3C)C2)c1` (stereo unspecified), the cytotoxicity was 65.9% (active). For the molecule `CN(c1ccc(C(=O)NCc2ccccc2)cc1)S(C)(=O)=O`, the cytotoxicity was -26.5% (inactive).

Turning to `N#Cc1nc(-c2ccc(OCc3ccc(Cl)cc3)cc2)oc1NCCCn1ccnc1`, the cytotoxicity was -0.4% (inactive). Consider `CCOc1ccc2nc(NCCO)[nH]c2c1`, for which the cytotoxicity was -2.1% (inactive). On to `O=S(=O)(NCC1CCCO1)c1cccc2nsnc12` (stereo unspecified), for which the cytotoxicity was -2.4% (inactive). With `O=c1oc(-c2cc3ccccc3o2)nc2sc3c(c12)CCCC3`, the cytotoxicity is 51.3% (active).

In the case of `COc1ccccc1N1CCN(C(=O)c2ccc3nc(-c4ccco4)c(-c4ccco4)nc3c2)CC1`, the cytotoxicity is 8.9% (inactive).

Take `CCNC(=O)NC(=O)C(C)Oc1ccc(C(=O)OC)cc1` (stereo unspecified): the cytotoxicity is 2.8% (inactive). For the molecule `CCc1cc(=O)oc2cc(C)cc(O)c12`, the cytotoxicity was 0% (inactive). Take `CCNc1nc(NC(C)C)nc(N(C#N)CCOc2ccc(Cl)cc2Cl)n1`: the cytotoxicity is 94.5% (active). For the molecule `CCCN(C(=O)Cc1nc(N)n[nH]1)C1(C(=O)Nc2c(C)cccc2C)CCCCC1`, the cytotoxicity is -7.4% (inactive).

Take `O=C(CSCCSCC(=O)c1ccco1)c1ccco1`: the cytotoxicity was 10.6% (inactive).

As for `O=C(c1ccc(Cl)cc1)C1CCN(C(=O)NC2CCCCC2)CC1`, the cytotoxicity is -11.6% (inactive). Consider `COc1ccc(S(=O)(=O)NCCC(=O)NCc2cccs2)cc1`, for which the cytotoxicity was -13.7% (inactive). Regarding `O=C1OCCC1N1C(=O)c2ccccc2S1(=O)=O` (stereo unspecified), the cytotoxicity is -4.1% (inactive). Consider `COc1cccc2sc(NC(=O)c3ccc(S(=O)(=O)N4CCOCC4)cc3)nc12`, for which the cytotoxicity is 2.8% (inactive). For `CN(C)CCNc1ncnc2c1cnn2-c1ccc(Cl)cc1`, the cytotoxicity was 19.4% (inactive). For the molecule `Nc1ccc(-c2nc3ccccc3[nH]2)cc1`, the cytotoxicity is -5.6% (inactive). Take `CC(=O)N1CC=C2C(C#N)=C(N)C(C#N)(C#N)[C@H](c3ccoc3)[C@H]2C1`: the cytotoxicity is 9.7% (inactive).

As to `N#Cc1c(NC(=O)c2ccc(Br)o2)n(-c2ccccc2)c2nc3ccccc3nc12`, the cytotoxicity is 54.7% (active). Next, `O=C(Nc1nc(-c2ccc(Cl)s2)cs1)c1cccs1`: 12.2% (inactive).

As for `COC(=O)c1ccc(Oc2cc(C)nc(-n3nc(C)cc3C)n2)cc1`, the cytotoxicity is 54.2% (active). Take `Cc1ccc(-c2nn(CC(=O)NCCN3CCOCC3)c(=O)c3ccccc23)cc1`: the cytotoxicity was 0.5% (inactive).

As for `O=C(NCCCNC(=O)c1ccccn1)c1ccccn1`, the cytotoxicity was 15.3% (inactive).
